In the supplement of paper PMC7724964:

T1: SPSB2 26-221 SPRY (domain begin residue: 26, domain end residue: 221), Q99619
T1 chain: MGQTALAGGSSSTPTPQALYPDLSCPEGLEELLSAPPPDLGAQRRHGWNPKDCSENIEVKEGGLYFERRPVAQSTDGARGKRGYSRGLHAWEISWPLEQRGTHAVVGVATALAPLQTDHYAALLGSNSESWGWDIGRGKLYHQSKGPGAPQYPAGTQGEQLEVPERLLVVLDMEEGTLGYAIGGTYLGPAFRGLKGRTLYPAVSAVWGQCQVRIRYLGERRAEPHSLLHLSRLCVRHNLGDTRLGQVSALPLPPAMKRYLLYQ

T2: SHC1 149-317 PID (domain begin residue: 149, domain end residue: 317), P29353
T2 chain: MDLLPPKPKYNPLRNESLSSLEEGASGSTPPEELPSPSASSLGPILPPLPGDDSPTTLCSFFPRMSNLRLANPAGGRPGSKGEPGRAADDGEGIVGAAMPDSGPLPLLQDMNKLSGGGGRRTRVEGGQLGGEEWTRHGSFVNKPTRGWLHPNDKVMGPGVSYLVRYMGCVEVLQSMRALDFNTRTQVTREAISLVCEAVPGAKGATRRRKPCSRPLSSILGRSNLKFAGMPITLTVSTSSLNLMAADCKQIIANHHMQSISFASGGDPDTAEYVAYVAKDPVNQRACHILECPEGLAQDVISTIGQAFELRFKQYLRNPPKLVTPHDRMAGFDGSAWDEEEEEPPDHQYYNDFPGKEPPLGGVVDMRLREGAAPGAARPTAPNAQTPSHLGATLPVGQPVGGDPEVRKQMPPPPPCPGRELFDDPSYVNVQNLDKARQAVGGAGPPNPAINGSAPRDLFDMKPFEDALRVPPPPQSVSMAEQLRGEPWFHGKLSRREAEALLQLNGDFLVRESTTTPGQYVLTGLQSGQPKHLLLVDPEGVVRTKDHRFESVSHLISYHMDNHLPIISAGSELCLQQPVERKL

T3: SPRED2 1-124 WH1 (domain begin residue: 1, domain end residue: 124), Q7Z698
T3 chain: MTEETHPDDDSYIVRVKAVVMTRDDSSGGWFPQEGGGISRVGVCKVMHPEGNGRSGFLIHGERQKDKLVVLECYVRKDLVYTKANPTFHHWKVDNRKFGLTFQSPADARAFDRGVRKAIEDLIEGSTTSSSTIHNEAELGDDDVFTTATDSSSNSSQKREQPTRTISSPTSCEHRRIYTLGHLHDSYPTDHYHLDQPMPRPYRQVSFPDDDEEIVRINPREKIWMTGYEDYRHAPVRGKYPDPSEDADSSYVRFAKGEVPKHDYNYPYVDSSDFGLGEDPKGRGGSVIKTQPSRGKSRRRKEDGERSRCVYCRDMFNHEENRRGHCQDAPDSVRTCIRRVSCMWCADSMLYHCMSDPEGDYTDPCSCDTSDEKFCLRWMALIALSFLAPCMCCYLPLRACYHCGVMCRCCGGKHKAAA

T4: SPRED3 1-117 WH1 (domain begin residue: 1, domain end residue: 117), Q2MJR0
T4 chain: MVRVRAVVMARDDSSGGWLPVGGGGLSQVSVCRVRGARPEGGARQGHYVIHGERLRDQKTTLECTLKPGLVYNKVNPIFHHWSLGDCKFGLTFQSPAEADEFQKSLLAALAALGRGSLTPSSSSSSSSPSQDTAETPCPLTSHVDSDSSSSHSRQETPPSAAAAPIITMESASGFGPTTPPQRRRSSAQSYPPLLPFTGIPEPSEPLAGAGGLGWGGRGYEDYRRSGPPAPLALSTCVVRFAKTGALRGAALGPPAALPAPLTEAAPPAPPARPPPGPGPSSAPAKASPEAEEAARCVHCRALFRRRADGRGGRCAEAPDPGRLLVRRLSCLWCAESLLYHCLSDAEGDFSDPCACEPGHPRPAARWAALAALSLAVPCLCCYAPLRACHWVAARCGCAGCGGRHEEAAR

T5: SPRED1 13-131 WH1 (domain begin residue: 13, domain end residue: 131), Q7Z699
T5 chain: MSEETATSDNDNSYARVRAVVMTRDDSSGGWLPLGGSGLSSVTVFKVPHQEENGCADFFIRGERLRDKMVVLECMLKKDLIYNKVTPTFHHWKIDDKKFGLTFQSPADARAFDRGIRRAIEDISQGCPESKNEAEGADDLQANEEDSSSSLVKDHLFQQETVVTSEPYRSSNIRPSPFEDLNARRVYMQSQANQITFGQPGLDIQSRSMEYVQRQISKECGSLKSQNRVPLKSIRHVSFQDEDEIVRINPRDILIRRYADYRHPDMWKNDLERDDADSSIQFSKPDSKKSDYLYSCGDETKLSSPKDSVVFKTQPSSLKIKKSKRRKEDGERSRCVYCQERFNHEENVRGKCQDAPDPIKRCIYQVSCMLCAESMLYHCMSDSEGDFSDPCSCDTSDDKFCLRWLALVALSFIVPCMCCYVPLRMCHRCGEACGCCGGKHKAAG

T6: SPAG1 615-745 TPR_1 (domain begin residue: 615, domain end residue: 745), Q07617
T6 chain: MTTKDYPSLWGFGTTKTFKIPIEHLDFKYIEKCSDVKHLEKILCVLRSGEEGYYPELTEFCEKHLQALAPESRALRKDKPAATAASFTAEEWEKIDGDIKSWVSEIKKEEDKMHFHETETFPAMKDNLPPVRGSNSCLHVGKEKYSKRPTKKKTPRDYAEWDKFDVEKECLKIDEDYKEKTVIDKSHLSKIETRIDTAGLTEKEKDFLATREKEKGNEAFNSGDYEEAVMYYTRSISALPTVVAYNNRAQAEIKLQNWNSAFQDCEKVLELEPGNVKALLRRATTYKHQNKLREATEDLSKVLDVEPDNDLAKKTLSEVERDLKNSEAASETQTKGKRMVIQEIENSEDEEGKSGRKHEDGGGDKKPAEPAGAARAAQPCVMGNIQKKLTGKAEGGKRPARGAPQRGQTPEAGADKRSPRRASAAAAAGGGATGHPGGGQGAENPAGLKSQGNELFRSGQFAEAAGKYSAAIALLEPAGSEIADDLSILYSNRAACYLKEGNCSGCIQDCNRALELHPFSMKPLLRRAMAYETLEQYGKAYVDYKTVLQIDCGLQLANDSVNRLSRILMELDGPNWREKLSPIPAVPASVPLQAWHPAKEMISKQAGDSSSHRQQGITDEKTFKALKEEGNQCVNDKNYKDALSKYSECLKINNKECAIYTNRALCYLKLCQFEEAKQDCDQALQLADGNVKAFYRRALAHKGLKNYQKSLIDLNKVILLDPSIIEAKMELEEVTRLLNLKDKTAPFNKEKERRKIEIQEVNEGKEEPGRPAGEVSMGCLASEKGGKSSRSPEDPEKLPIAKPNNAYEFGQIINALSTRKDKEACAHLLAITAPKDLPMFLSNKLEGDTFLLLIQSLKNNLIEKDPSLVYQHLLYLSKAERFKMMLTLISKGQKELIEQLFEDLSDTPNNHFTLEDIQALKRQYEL


Molecular target: T1, SPSB2 26-221 SPRY (domain begin …
Test: phage ELISA signal ratio (GST-PRM binding over GST background); higher = stronger binding of peptide-phage to the PRM
How it was run: (§1)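 Approximately 48 individual clones from selection rounds 4 and 5 were tested by phage ELISA, and those scoring positive were sequenced. They came from five rounds of selecting an M13 phage library of randomized, cysteine-free, glycine-flanked hexadecapeptides on the gene-8 major coat protein against human peptide recognition domains fused to the C-terminus of glutathione S-transferase (GST) in 96-well plates. Each figure in the table is the ELISA signal on the GST-domain fusion relative to the signal on GST alone.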

In order of rising “phage ELISA signal ratio” value:
1. ERVMDLNGNWITKSVA  10.8
2. TGENNNVMPPHLSEHV  11.7
3. YYLDENQNWISEGFLW  12.1
4. RSDYARDANGNMVVEF  21.3
5. WLAQDYNNNHMWLDWK  27.1
6. IVDTYWAMENNNVGTV  29.6
7. NTMWFDLWDINNNPLS  32.3
8. FEEMELVGDLNNNMMP  32.8
9. MVDLNGNTYSESMVAV  33.8
10. MGQLQDMQNNNWVPIV  33.8

Molecular target: T2, SHC1 149-317 PID (domain begin residue: …
Test: as above
How it was run: as §1

In order of rising “phage ELISA signal ratio” value:
1. LEEHWQWWVDDMMPME  4.84
2. EWGIMDSEWWGRYYEM  6.81
3. GPMIGWNQEYIFFSEH  16.2
4. EWNKNLHWFEVFDQEV  20.3

Molecular target: T3, SPRED2 1-124 WH1 (domain begin residue: …
Test: as above
How it was run: as §1

In order of rising “phage ELISA signal ratio” value:
1. SSMWWTDTGDMYLRPE  4.88
2. NLWPEVEPIMDNWQPS  6.67
3. TWGWFDTGEAWSTMSM  10
4. HPIFNDAGGLQGWFSY  11.1

Molecular target: T4, SPRED3 1-117 WH1 (domain begin residue: …
Test: as above
How it was run: as §1

In order of falling “phage ELISA signal ratio” value:
1. EPDYGTAWFQHMMQEW  31
2. DPGWYWEPAMLEAEWA  28.4
3. DVWYTTSESIIQYMQS  27.7
4. WTWMGDEEVFYHESLL  23.8
5. VTPQEMWEEYIATLQI  23.4
6. HEMFLWDGETVMQVWW  20.8
7. MWMWDGMQVVHLFEQY  20.5
8. WMWDGLAVVHMVPESV  8.68
9. WEWKDYEKVVHFQDMK  3.38

Molecular target: T5, SPRED1 13-131 WH1 (domain begin …
Test: as above
How it was run: as §1

For WATVSEWGDWTTVVFN, the “phage ELISA signal ratio” value was 3.55.

Molecular target: T6, SPAG1 615-745 TPR_1 (domain begin …
Test: as above
How it was run: as §1

With MDLLEQQMWQDYFLWH the “phage ELISA signal ratio” value was 3.83.
